Screening data as filed in PubChem.
This is a sample that favours compounds with a hit; in the whole collection about 19% have one here.
HT1080NT lethal = kills 2HG-producing HT-1080-NT fibrosarcoma cells; Potency, µM (top dose mostly 46.1 µM), hits mostly cytotoxic; AID 686970; 360,000 tested, 1.6% active; HT-1080-NT fibrosarcoma viability, CellTiter-Glo ATP luminescence, 48 h;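 also: NT is the 2HG producing partner of a matched IDH1 knockdown line; nearly all actives have a fitted effect of over 55% in size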
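750 cells/well, RPMI + 5% FBS; 2 h settle, compound pin-transfer, 48 h at 37 degrees C. CellTiter-Glo 10 min RT, luminescence. Normalized to DMSO and media-only wells.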
KB-3-1 tox = KB-3-1 parental cell cytotoxicity. KB-3-1 viability, CellTiter-Glo ATP luminescence, 72 h. Potency, µM (titrated, usually from 46.1 µM), usual class: cytotoxic. 400,000 tested, 1.4% active. AID 1347075; also: nearly all actives have a fitted effect of over 60% in size
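Multi-concentration cytotoxicity screen in KB-3-1 cells grown in DMEM lacking phenol red with 10% FBS. After 72 h at 37 °C with compound, ATP-dependent luminescence was recorded.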
TDP1 cell CPT = DT40-hTDP1 cell growth loss with CPT; AID 686979; chicken DT40 Tdp1-/-;hTDP1 cells + 20 nM CPT, ATP luminescence, 48 h; Potency, µM (top dose mostly 46.2 µM), hits mostly inhibitors; 420,000 tested, 12% active; also: nearly all actives have a fitted effect of over 55% in size
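Cell growth measured by CellTiter-Glo luminescence after a minimum 48 h, 37 C compound exposure with 20 nM CPT in Tdp1-knockout DT40 cells stably expressing hTDP1, seeded 400/well; qHTS titration format.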
DT40 TDP1 no CPT = qHTS for Inhibitors of human tyrosyl-DNA phosphodiesterase 1 (TDP1): qHTS in cells in absence of CPT; DT40 Tdp1-/- hTDP1 cells, no CPT, ATP luminescence, 48 h; Potency, µM (highest dose often 46.2 µM), most hits filed as inhibitors; 420,000 tested, 15% active; also: nearly all actives have a fitted effect of over 55% in size
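Growth of hTDP1-complemented DT40 Tdp1-knockout cells is measured by ATP luminescence after at least 48 hr compound exposure at 37 °C, with DMSO substituting for the 20 nM CPT used in the parallel screen.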
KB-V1 MDR tox = KB-V1 MDR subline cytotoxicity. KB-V1 MDR cells viability, CellTiter-Glo, 72 h. Potency, µM (doses to about 46.1 µM), most hits filed as cytotoxic. 400,000 tested, 3.4% active. AID 1347076; also: nearly all actives have a fitted effect of over 60% in size
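Drug-selected KB-V1 cells, grown in DMEM lacking phenol red with 10% FBS, receive compound titrations; after three days at 37 degrees C, surviving cell ATP is quantified by CellTiter-Glo luminescence and responses normalized and curve-fitted.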
HT1080 IDH1KD tx = toxicity to HT-1080 IDH1 knockdown cells (counter line) | HT-1080 IDH1 knockdown viability, ATP luminescence, 48 h | Potency, µM (titrated, usually from 46.1 µM), usual class: cytotoxic | 360,000 tested, 2% active
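% activity derives from luminescence (CellTiter-Glo), normalised to DMSO and no-cell wells. HT-1080-IDH1KD cells, 750/well, had 48 h compound exposure at 37 °C.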
Numbers stand for hits. Calls follow the shape of the dose curve; as a rule, active = well fitted curve in the direction sought with a large enough effect; inconclusive = small, poorly fitted or top-dose-only effect, or another doubt; inactive = no such curve, though single readings can be large; an effect the other way counts as inactive or inconclusive.

Screening Cc1cc(N=Nc2ccccc2C)ccc1N returned HT1080NT lethal inconclusive, KB-3-1 tox inactive, TDP1 cell CPT inactive, DT40 TDP1 no CPT inactive, KB-V1 MDR tox inactive and HT1080 IDH1KD tx inconclusive.
For CC(C)CCCC1(C)C=Cc2c(O)c3c(c(CCC(C)C)c2O1)OC12C(CC4CC1C(C)(C)OC2(CCC(C)C(=O)O)C4O)C3=O (stereo unspecified) the results were TDP1 cell CPT inactive and DT40 TDP1 no CPT inactive.
`COc1cccc(-c2nn3c(=O)cc(CN4CCN(C(=O)COc5ccccc5C)CC4)nc3s2)c1` gave KB-3-1 tox inactive, TDP1 cell CPT inconclusive, DT40 TDP1 no CPT 23µM and KB-V1 MDR tox inconclusive.
Cc1cc(C)cc(OCC(=O)Nc2ccc(-c3nc4ccccc4s3)cc2)c1 was read as KB-3-1 tox inactive, TDP1 cell CPT 10.3µM, DT40 TDP1 no CPT 9.2µM and KB-V1 MDR tox inactive.
Cc1ccc2[nH]c(C)c(CCNCc3ccco3)c2c1 was read as HT1080NT lethal inactive, KB-3-1 tox inactive, TDP1 cell CPT inconclusive, DT40 TDP1 no CPT inconclusive, KB-V1 MDR tox inactive and HT1080 IDH1KD tx inactive.
Screening Cc1cc(C(=O)O)c(C)n1C1CC1 returned HT1080NT lethal inactive, KB-3-1 tox inactive, TDP1 cell CPT inactive, DT40 TDP1 no CPT inactive, KB-V1 MDR tox inactive and HT1080 IDH1KD tx inactive.
`Cc1ccccc1C1=NCC(=O)N(CC(=O)NCc2ccco2)c2sc3c(c21)CCCC3` gave HT1080NT lethal inactive, KB-3-1 tox inactive, TDP1 cell CPT 16.4µM, DT40 TDP1 no CPT 22.4µM, KB-V1 MDR tox 18.4µM and HT1080 IDH1KD tx inactive.
`S=C(NCCc1ccccc1)N1Cc2ccc(Br)cc2-n2nncc2C1` gave HT1080NT lethal inconclusive, KB-3-1 tox inconclusive, TDP1 cell CPT inconclusive, DT40 TDP1 no CPT inconclusive, KB-V1 MDR tox inactive and HT1080 IDH1KD tx inconclusive.
CC1=C(/C=C/c2ccccc2)CCN(C)C1 was read as HT1080NT lethal inactive, KB-3-1 tox inactive, TDP1 cell CPT inactive, DT40 TDP1 no CPT inactive, KB-V1 MDR tox inconclusive and HT1080 IDH1KD tx inactive.
For CN1C(=O)CCS(=O)(=O)C1c1ccc(Cl)cc1 (stereo unspecified) the results were TDP1 cell CPT inactive and DT40 TDP1 no CPT inactive.
O=C(OC1CCN(CCCl)CC1)C(c1ccccc1)c1ccccc1 was read as HT1080NT lethal inactive, KB-3-1 tox inactive, TDP1 cell CPT 16.4µM, DT40 TDP1 no CPT inconclusive, KB-V1 MDR tox inactive and HT1080 IDH1KD tx inactive.
CCOC(=O)c1ccc(N2CCN(c3ccccc3F)CC2)c(NC(=O)Nc2ccc(Cl)c(Cl)c2)c1 was read as TDP1 cell CPT 1.3µM and DT40 TDP1 no CPT 1.3µM.
c1cncc(CNCCc2ccc3c(c2)OCO3)c1 was read as HT1080NT lethal inactive, KB-3-1 tox inactive, TDP1 cell CPT inactive, DT40 TDP1 no CPT inactive, KB-V1 MDR tox inactive and HT1080 IDH1KD tx inactive.
`CCN1c2nc3ccccn3c(=O)c2CC2(C(=O)N(C)C(=O)N(C)C2=O)C1C` (stereo unspecified) gave HT1080NT lethal inactive, KB-3-1 tox inactive, TDP1 cell CPT inactive, DT40 TDP1 no CPT inactive, KB-V1 MDR tox 16.4µM and HT1080 IDH1KD tx inactive.
CCC(=O)OC1CCC2C3CCc4cc(O)ccc4C3CC[C@]12C (stereo partly specified) was read as TDP1 cell CPT 21µM and DT40 TDP1 no CPT 21µM.
For N#CCn1c(CCl)nc2ccccc2c1=O the results were HT1080NT lethal inactive, KB-3-1 tox inconclusive, TDP1 cell CPT 4.61µM, DT40 TDP1 no CPT 2.59µM, KB-V1 MDR tox inactive and HT1080 IDH1KD tx inactive.
Screening CC[C@@H](O)C[C@H]1CCC[C@@]2(C[C@@H]3OC(=O)/C=C/[C@@](C)(O)[C@@H](O)[C@H](C)[C@@H](O)[C@H](OC4CCC(N(C)C)C(C)O4)[C@@H](O)[C@](C)(O)CCCCC/C=C/[C@@H]4CC(C)(C)O[C@@]4(O)C[C@H](O2)[C@H]3C)O1 (stereo partly specified) returned HT1080NT lethal inactive, KB-3-1 tox 0.16µM, TDP1 cell CPT 0.016µM, DT40 TDP1 no CPT 0.15µM, KB-V1 MDR tox 0.073µM and HT1080 IDH1KD tx inconclusive.
For Oc1ccc2c3c1O[C@H]1[C@@H](O)C=C[C@H]4[C@H](C2)NCC[C@@]341 the results were TDP1 cell CPT inactive and DT40 TDP1 no CPT inactive.
`C[N+](C)(C)CC1CCCC(C[N+](C)(C)C)C1=O` (stereo unspecified) gave HT1080NT lethal inconclusive, KB-3-1 tox inconclusive, TDP1 cell CPT 0.0411µM, DT40 TDP1 no CPT 0.058µM, KB-V1 MDR tox inconclusive and HT1080 IDH1KD tx 3.66µM.
Screening CCCCC(=O)OCC(=O)C1(O)Cc2c(O)c3c(c(O)c2C(OC2CC(NC(=O)C(F)(F)F)C(O)C(C)O2)C1)C(=O)c1c(OC)cccc1C3=O (stereo unspecified) returned HT1080NT lethal 23.1µM, KB-3-1 tox inconclusive, TDP1 cell CPT 1.16µM, DT40 TDP1 no CPT 2.06µM, KB-V1 MDR tox inactive and HT1080 IDH1KD tx 8.2µM.
Screening Cn1c(O)c(C=NC2CCCCCC2)c(=O)[nH]c1=S returned HT1080NT lethal inactive, KB-3-1 tox inactive, TDP1 cell CPT inactive, DT40 TDP1 no CPT inactive, KB-V1 MDR tox inactive and HT1080 IDH1KD tx inactive.
`CCOc1cc(CNCCc2c[nH]c3ccccc23)cc(Cl)c1OCC` gave HT1080NT lethal inconclusive, KB-3-1 tox inconclusive, TDP1 cell CPT 16.4µM, DT40 TDP1 no CPT 18.4µM, KB-V1 MDR tox inconclusive and HT1080 IDH1KD tx inconclusive.
`CC(Sc1ncnc2sccc12)C(=O)Nc1ccc(S(=O)(=O)N2CCOCC2)cc1` (stereo unspecified) gave HT1080NT lethal inactive, KB-3-1 tox inactive, TDP1 cell CPT inconclusive, DT40 TDP1 no CPT inactive, KB-V1 MDR tox 23µM and HT1080 IDH1KD tx inactive.
`C[C@]12CCC(=O)C[C@@H]1CC[C@@H]1[C@@H]2CC[C@]2(C)[C@@H](O)CC[C@@H]12` gave HT1080NT lethal inconclusive, KB-3-1 tox inactive, TDP1 cell CPT inactive, DT40 TDP1 no CPT inactive, KB-V1 MDR tox 16.4µM and HT1080 IDH1KD tx inactive.
Screening Cc1cccc(CCNCc2cc3ccc(C)cc3[nH]c2=O)c1 returned HT1080NT lethal inactive, KB-3-1 tox inactive, TDP1 cell CPT 23.1µM, DT40 TDP1 no CPT inconclusive, KB-V1 MDR tox inactive and HT1080 IDH1KD tx inactive.
